These results are taken from PubChem BioAssay (NCATS).

Unmarked numbers belong to inactive results. Calls come from the whole dose curve; as a rule, active = well fitted curve in the direction sought with a large enough effect; inactive = no such curve, though single readings can be large or run the other way.

The experiment in a line: qHTS for small molecule inhibitors of Yes1 kinase: Counter Assay (AID 686950).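 Note: no kinase present so only ADP-Glo detection of a fixed ADP amount is tested; luminescence from ADP-Glo reporting ADP in a fixed ATP and ADP mixture; 0% = DMSO wells with ATP plus ADP and -100% = ATP-only wells without ADP.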 To be noted: series mostly up to 76.9 µM; activity change, negative = inhibition: at the top concentration. The method in brief: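 ADP-Glo luminescence read after a 60 min room-temperature incubation of compound with an ATP/ADP mix (0.08 mM/0.02 mM) and no kinase, following a 20 min compound preincubation. Signal scaled between ATP+ADP (max) and 0.1 mM ATP-only (min) wells; Tris pH 7.5, Mg2+, DTT.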
Consider `COc1ccc(CCN(C)CCCOc2ccc(S(=O)(=O)c3[nH]c4ccccc4c3C(C)C)cc2)cc1OC`, for which the “activity change, negative = inhibition” value is 5.03%. As for `Cc1cccc(Nc2nc(N[C@@H]3CCCC[C@H]3N)ncc2C(N)=O)c1`, the “activity change, negative = inhibition” value is -3.22%. With `CCc1cc(-c2n[nH]c(C)c2-c2ccc3c(c2)OCCO3)c(O)cc1O` the figure was 4.42%; with `O=C(Nc1ccc(OC(F)(F)F)cc1)c1sccc1NCc1ccnc2ccccc12`, 2.18%; with `CC(C)C[C@H](NC(=O)c1cc2ccccc2s1)C(=O)N1CCN(C(=O)[C@H](CO)NS(=O)(=O)c2ccc(Cl)cc2Cl)CC1`, -2.38%. `CCOC(=O)[C@@H](N)CCC(=O)N[C@@H](CSCc1ccccc1)C(=O)N[C@@H](C(=O)OCC)c1ccccc1`: the “activity change, negative = inhibition” value is 3.12%. As for `CN(C)CCOc1ccc(-c2nc(-c3ccc4c(c3)CCC4=NO)c(-c3ccncc3)[nH]2)cc1`, the figure is 43.4%.

In the case of `CC(C)(C)c1[nH]cnc1C=c1[nH]c(=O)c(=Cc2ccccc2)[nH]c1=O`, the “activity change, negative = inhibition” value is -0.799%.

In the case of `Cc1c(C(=O)Nc2ccc(N3C[C@@H](C)O[C@@H](C)C3)nc2)cccc1-c1ccc(OC(F)(F)F)cc1`, the “activity change, negative = inhibition” value was -0.245%. Consider `CC(=O)Nc1cccc(-n2c(=O)n(C3CC3)c(=O)c3c(Nc4ccc(I)cc4F)n(C)c(=O)c(C)c32)c1`, for which the “activity change, negative = inhibition” value was 0.201%. On to `CN(C)CCN(C)C(=O)c1ccc(NC(=O)Nc2ccc(-c3nc(N4CCOCC4)c4ccn(CC(F)(F)F)c4n3)cc2)cc1`, for which the “activity change, negative = inhibition” value is 3.16%. As for `Cc1ccc(C(=O)N(CCCN)[C@@H](c2nc3cc(Cl)ccc3c(=O)n2Cc2ccccc2)C(C)C)cc1`, the figure is -7.16%. With `COc1ccc2c(c1)CC[C@H]1[C@@H]2CC[C@]2(C)[C@@H](NCCCCCCN3C(=O)C=CC3=O)CC[C@H]12` the figure was 2%. `CC(C)n1c(C=C[C@H](O)C[C@H](O)CC(=O)O)c(-c2ccc(F)cc2)c2ccccc21`: the “activity change, negative = inhibition” value was 4.21%. With `CC(=O)NCCC(=O)N[C@@H](CCC(N)=O)C(=O)N[C@@H](CO)C(=O)N[C@@H](CCC(N)=O)C(=O)N[C@@H](CCC(N)=O)C(=O)N[C@H](C(=O)N[C@@H](Cc1ccccc1)C(=O)N[C@]1(C)CCCCCCC=CCCC[C@@](C)(C(=O)N[C@@H](CCC(N)=O)C(=O)N[C@@H](CC(N)=O)C(N)=O)NC(=O)[C@H](CC(C)C)NC(=O)[C@H](CC(C)C)NC(=O)[C@@H](CCCNC(=N)N)NC(=O)[C@H](Cc2c[nH]c3ccccc23)NC(=O)[C@H](CC(C)C)NC(=O)[C@H](CC(N)=O)NC1=O)[C@H](C)O` the figure was 4.09%; with `CC(C)Oc1cc(Nc2nc(N[C@@H](C)c3ccc(F)cn3)ncc2Cl)[nH]n1`, -12.4%; with `O=C1Nc2ccc(I)cc2C1=Cc1cc(Br)c(O)c(Br)c1`, 13.2%. As for `CCCCc1ccc(NS(=O)(=O)c2ccc(C)c(C(=O)N3CCN(c4cccc(C)c4C)CC3)c2)cc1`, the “activity change, negative = inhibition” value was 2.81%. Take `O=C(O)Cc1cccc(OCCCN(Cc2cccc(C(F)(F)F)c2Cl)CC(c2ccccc2)c2ccccc2)c1`: the “activity change, negative = inhibition” value is -1.48%.

Turning to `COc1cc2nccc(Oc3ccc(NC(=O)Nc4cc(C)on4)c(Cl)c3)c2cc1OC`, the “activity change, negative = inhibition” value was 6.39%. As for `COc1cc2ncn(-c3cc(OCc4ccccc4S(C)(=O)=O)c(C#N)s3)c2cc1OC`, the figure is 3.52%. On to `CC1=C[C@@H]2[C@@H]([C@@H](O)C[C@@]3(C)[C@H]2C[C@@H](C)[C@]3(O)C(=O)CO)[C@@]2(C)Cc3cnn(-c4ccccc4)c3C=C12`, for which the “activity change, negative = inhibition” value was -1.86%. As for `Cc1cc2c(cc1C1(c3ccc(C(=O)O)cn3)CC1)C(C)(C)CCC2(C)C`, the figure is -1.39%. `CCN(CC)CCCCNc1nc2cc(Cl)c(Cl)cc2nc1-c1ccc(-c2cccs2)s1`: the “activity change, negative = inhibition” value was 2.77%. With `CCNC(=O)c1noc(-c2cc(C(C)C)c(O)cc2O)c1-c1ccc(CN2CCOCC2)cc1` the figure was 4.81%.
